# Assay outcomes deposited in PubChem BioAssay by National Center for Advancing Translational Sciences (NCATS).
# Anesthetic bind = binds horse apoferritin like a general anesthetic. AID 485281. 350,000 tested, 0.074% active. Potency, µM (titrated, usually from 77.5 µM), for the others: top-dose activity change, negative = displacement, most hits filed as inhibitors. P02791. apoferritin/1-aminoanthracene competitive binding, fluorescence; also: % is scaled to controls: 0 for no effect and ±100 for the full control effect; nearly all actives have a fitted effect of over 20% in size
# Target sequence (P02791 2-175 limits assumed): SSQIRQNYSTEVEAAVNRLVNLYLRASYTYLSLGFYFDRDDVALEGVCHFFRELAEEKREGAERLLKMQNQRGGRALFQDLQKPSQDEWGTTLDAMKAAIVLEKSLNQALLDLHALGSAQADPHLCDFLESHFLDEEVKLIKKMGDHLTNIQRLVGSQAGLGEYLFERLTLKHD
#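 Steps: apoferritin (10 uM) was premixed with half-saturated 1-AMA in PBS, compounds were pin-transferred, plates stood 10 min at room temperature, fluorescence was read at 380/535 nm, and curves were fitted with a Hill equation.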
# S2 tox = cell viability loss in ATXN counter-screen; Potency, µM (top dose mostly 56.7 µM), most hits filed as cytotoxic; 400,000 tested, 0.49% active; S2 cells (HEK-293 line with an ATXN2-luciferase reporter) viability, CellTiter-Fluor protease fluorescence, 24 h; also: nearly all actives have a fitted effect of over 40% in size
# ATXN2 expr inh = reduces ATXN2 reporter expression in HEK-293 cells; HEK-293 ATXN2-luciferase reporter, luminescence, 24 h; Potency, µM (top dose mostly 57 µM), for inactives: top-dose activity change, negative = inhibition, usual class: inhibitors; 360,000 tested, 0.72% active; AID 1745845; also: % is scaled to controls: 0 for no effect and ±100 for the full control effect; nearly all actives have a fitted effect of over 55% in size
#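 ATXN2-luciferase reporter cells (luciferase flanked by upstream and downstream ATXN2 gene portions) were treated 24 h at 37 °C with compounds at up to 57 uM. SteadyGlo luminescence gave expression; GF-AFC fluorescence gave viability.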
# HepG2 viability = kills HepG2 cells in TGF-b inhibitor counter-screen; 410,000 tested, 0.76% active; HepG2 CAGA-GFP viability, ATP luminescence, 18 h; AID 588856; Potency, µM (top dose mostly 46.1 µM), without a hit: top-dose activity change, negative = cytotoxicity, most hits filed as cytotoxic
#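 HepG2 CAGA-GFP cells (1000/well, DMEM with 1% FBS) received compound, then TGF-beta at 500 pg/mL final, and were incubated 18 hours at 37 degrees C. Viability was read by CellTiter-Glo luminescence. Media-only wells were set as complete cell-killing and DMSO as no toxicity.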
# TGFb SMAD3 inh = blocks TGF-b signaling; HepG2 CAGA-GFP TGF-b/SMAD3 reporter, GFP fluorescence, 18 h; TGF-beta stimulated, 500 pg/mL final; Potency, µM (titrated, usually from 46.1 µM), without a hit: at the highest dose activity, negative = inhibition, most hits filed as inhibitors; 410,000 tested, 1.2% active; also: % is scaled to controls: 0 for no effect and ±100 for the full control effect; nearly all actives have a fitted effect of over 65% in size
#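 GFP signal (ex488/em500-530) from TGF-beta-stimulated HEPG2 CAGA-GFP cells, 500 pg/mL final, 18 h at 37 degrees C in DMEM plus 1% FBS, normalized to unstimulated and DMSO-stimulated controls.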
# Starred values were filed as active, the others as inactive; i = inactive; ? = inconclusive; . = not tested or not shown; ! = a repeat was not active; [ ] = another dose, or the depositor's remark. In the library only some 2.4% were active in any assay of this set; here they are far more common. Calls follow the shape of the dose curve; as a rule, active = well fitted curve in the direction sought with a large enough effect; inconclusive = small, poorly fitted or top-dose-only effect, or another doubt; inactive = no such curve, though single readings can be large; an effect the other way counts as inactive or inconclusive. Potency is read from the fitted curve at half-maximal effect.
SMILES,Anesthetic bind,S2 tox,ATXN2 expr inh,HepG2 viability,TGFb SMAD3 inh
COc1ccc(NC(=O)Nc2nc(C(N)Cc3ccc(C(F)(F)F)cc3)cs2)cc1 (stereo not drawn),.,i,?,10µM*,11µM*
CC(C)(C)c1ccccc1OCCOCCNCc1ccccc1,8%,?,-35%,-65%,25µM*
COc1ccc(-c2nn(-c3ccccc3)cc2C(=O)N(C)CC(=O)Nc2cccc(F)c2)cc1,.,?,.,-38%,?
CCCCNC(=O)C1(C)CCN1Cc1cc(C)ccc1C (stereo not drawn),.,i,-20%,-34%,?
Cc1cc(Br)cn2c(Cc3ccsc3)c(-c3ccco3)nc12,.,?,?,16µM*,6.3µM*
O=C1C=CC2(O[C@H](c3ccccc3)[C@@H](c3ccccc3)O2)[C@H](Sc2ccccc2O)C1,.,.,4µM*,-103%,2.8µM*
CC(C)(C)C1CCC(=NNc2ccc(S(N)(=O)=O)cc2[N+](=O)[O-])CC1 (stereo not drawn),?,i,1%,11µM*,?
c1ccc(CNc2nc(N3CCOc4ccccc43)nc3c2CCCC3)cc1,.,.,0%,.,.
CCN1CCN(CC(=O)N2N=C(c3cccs3)CC2c2ccc(OC)c(OC)c2)C(=O)C1=O (stereo not drawn),-11%,i,-12%,0%,-15%
N#Cc1nc(NCC2CC2)nc(Nc2ccccc2)n1,-6%,.,.,.,.
CC(C)c1ccc(OC(=O)c2cc(-c3ccccc3)on2)cc1,14µM*,.,.,0%,0%
Nc1c(C(=O)NCc2ccccc2)c2nc3ccccc3nc2n1CCCN1CCOCC1,150%,.,.,18µM*,?
O=C1[C@H](Oc2ccccc2)[C@@H](c2ccncc2)N1c1ccncc1,.,i,10%,-3%,-8%
COc1ccccc1N1CCN(CC(O)COc2cc(C)cc(C)c2)CC1 (stereo not drawn),-17%,i,-15%,-16%,-2%
O=C(C=Cc1ccccc1)c1cccs1,.,?,26%,-63%,11µM*
CC(C)C[C@H](NC(=O)c1nc[nH]c1C(=O)NCC(=O)OCc1ccccc1)C(=O)OCc1ccccc1,1%,i,-24%,-12%,?
Cc1ccc(C)c(Nc2cc(C(=O)NCCCN(C)C3CCCCC3)c3ccccc3n2)c1,-3%,?,-15%,-54%,-5%
COc1cc(/C=N/Nc2nncn2/N=C/c2ccc(O)c(OC)c2)ccc1O,-12%,i,-19%,10µM*,4%
CCNC(=O)c1cc2c(-c3cc(OCCN4CCCC4)c(Cl)cc3Cl)nc(N)nc2s1,.,.,1.4µM*,.,.
Cc1nnc(N2CCCC(C(=O)NCCc3ccccc3)C2)c2nn(-c3ccccc3)c(C)c12 (stereo not drawn),-3%,13µM*,-25%,-34%,-28%
CCN1CCc2c(sc(-n3cccc3)c2C(C)NC(=O)Nc2ccc(C(=O)OC)cc2)C1 (stereo not drawn),-12%,.,.,-30%,10µM*
OCc1ccc(-c2ccc(-c3ccc(CO)s3)o2)s1,0%,.,?,.,.
CCCCOc1ccc(-c2cc(C(=O)NNC(=S)NCC)c3ccccc3n2)cc1,-17%,?,?,8.9µM*,?
O=C(NCc1cccnc1)/C(=C\c1ccc(-c2ccc(Cl)c(Cl)c2)o1)S(=O)(=O)c1ccccc1,-1%,.,13µM*,-103%,4.5µM*
CC1Cc2cc(S(=O)(=O)NCc3ccccc3)ccc2N1C(=O)C1CC1 (stereo not drawn),-5%,i,-18%,-30%,-17%
SMILES,Anesthetic bind,S2 tox,ATXN2 expr inh,HepG2 viability,TGFb SMAD3 inh
O=C(CSc1nc(-c2ccccc2)[nH]c1-c1ccccc1)Nc1ccc2c(c1)OCCO2,2%,.,?,10µM*,?
CCN(CC)C(=O)C1CCCN(c2ncnc3c2cnn3-c2ccc(Cl)cc2)C1 (stereo not drawn),?,?,13µM*,-25%,-2%
COc1cc(OC)c(-c2nn3c(-c4cc(C)[nH]n4)nnc3s2)cc1OC,.,.,.,-11%,2%
NC(=O)C(c1ccc(Cl)cc1Cl)c1ncc(C(F)(F)F)cc1Cl (stereo not drawn),-16%,i,-1%,-24%,-2%
CN(C)c1ccc(C(I)C(I)c2ccnc3ccccc23)cc1 (stereo not drawn),.,.,.,-56%,1%
O=C(Nc1ccc(CN2CCOCC2)cc1)c1ccc(-c2ccc(Br)cc2)o1,-17%,?,?,10µM*,?
C[C@@H]1[C@H](O)[C@@H](C)C=CC=CC=CC=CC=CC=CC=C[C@H](O[C@@H]2O[C@H](C)[C@H](O)[C@H](N)[C@@H]2O)C[C@@H]2O[C@](O)(C[C@@H](O)C[C@@H](O)[C@H](O)CC[C@@H](O)C[C@@H](O)CC(=O)O[C@H]1C)C[C@H](O)[C@@H]2C(=O)O,.,.,34%,.,.
N#CC(=C(O)COC(=O)CCC1CCCCC1)c1nc2ccccc2[nH]1,.,.,20µM*,16%,-5%
O=C(N/N=C/c1cc(Cl)ccc1O)c1cccnc1,-1%,i,?,-22%,-2%
O=S(=O)(O)c1ccc(N=Nc2ccccc2)cc1,-4%,i,3%,-20%,-8%
COc1cc(NC(=O)CN2C(=O)CN(C)C2=O)c(C)cc1[N+](=O)[O-],-8%,i,2%,6%,0%
CC1CCCCN1CCCNC(=O)c1cc(Sc2cccc(Cl)c2)nc2ccccc12 (stereo not drawn),0%,.,.,-23%,-4%
CCOc1ccc(-c2ccc(/C=C3/C(=N)N4C=CSC4=NC3=O)o2)c([N+](=O)[O-])c1,-8%,.,25µM*,36%,-4%
CCN(CC)S(=O)(=O)c1cccc(C(=O)N/N=C(\C)c2ccc(O)cc2O)c1,6%,.,2.4µM*,-29%,21%
COc1ccc(NC(=O)c2ccc3oc(=O)c(S(=O)(=O)c4ccc(F)cc4)cc3c2)cc1OC,-10%,?,-25%,-73%,11µM*
OC[C@@H]1[C@@H](c2ccc(F)cc2)C(c2ccc(F)cc2)=NN1c1ccccc1,76%[110 µM],.,.,.,.
COc1ccc(/C=C/C(=O)c2ccc(C(=O)/C=C/c3ccc(OC)c(OC)c3)cc2)cc1OC,7%,i,?,-19%,-19%
COc1ccc(COC(=O)c2ccc(C)c(S(=O)(=O)N3CCOCC3)c2)cc1F,.,?,?,11%,3%
O=C(NCc1cccc(Cl)c1)c1cccc2c(-c3cccnc3)coc12,.,20µM*,28µM*,-44%,?
O=C(/C=C/c1ccc(F)cc1)NC(=S)NNC(=O)c1cnccn1,-5%,?,?,1%,17%
CC(=O)Nc1ccc(C2C(=O)c3ccccc3C2=O)cc1,-15%,i,38%,-12%,7%
O=C(O)c1ccc(-c2ccccc2)[nH]c1=O,-3%,i,6%,7%,-2%
COc1ccccc1NC(=O)COc1ccc(-c2nn(C)c(=O)c3ccccc23)cc1,-14%,i,?,-1%,7.9µM*!
CCn1c(C(=O)NCc2ccccc2Br)cc2oc3ccccc3c21,94%,i,57%,13µM*,41%
